Screening results: PubChem BioAssay, Broad Institute
Shown are actives, neighbours in structure and some others; about 2.2% of the full set was active somewhere.
TRPM1 prom inh: inhibitors of MITF-driven TRPM1 promoter in melanoma cells | SK-MEL-5 TRPM1 promoter luciferase, 24 h | inhibition, % at 12.5 µM | 330,000 tested, 0.83% active | AID 488899;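 active means mean inhibition across replicates of 60% or more, whatever share of single replicates reaches that level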
EBV LMP1 NFkB: inhibitors of Epstein-Barr LMP1-induced NF-kappaB reporter | AID 504558 | inhibition, % at 12.5 µM | 350,000 tested, 0.69% active | LMP1-induced NF-kappaB luciferase reporter cells, luminescence; in the data active means inhibition above about 41%
PAX8 reporter: inhibitors of PAX8 transcriptional activity in RMG-I cells; RMG-I TPO-luciferase reporter, SteadyGlo, 24 h; inhibition, % at 12.6 µM; 360,000 tested, 1.2% active;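 active means mean replicate inhibition at least 60% with every replicate also reaching 60%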;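 further: luciferase light reporting Pax8 driven TPO promoter activity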
EWS-Fli inh: EWS/Fli transcriptional activity inhibition. A673 NR0B1-luciferase reporter, viability-normalised. inhibition, % at 12.6 µM. 350,000 tested, 0.67% active;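 active means mean inhibition of at least 50% after viability correction, with every replicate also passing that limit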;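 further: firefly luciferase signal divided by Alamar Blue viability fluorescence both relative to DMSO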
LGR2 antag: inhibitors of bursicon-induced Drosophila LGR2 receptor cAMP signaling; HEK293 LGR2, CRE-luciferase, bursicon-stimulated, 4 h; inhibition, % at 9.99 µM; 380,000 tested, 0.35% active;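 active means drop in luminescence signal, shown as inhibition above about 50% in the replicate tests, limit read from the data, passing the limit was not always enough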;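 further: agonist challenge used bursicon conditioned medium at about half maximal strength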
Shn3 3UTR inh: reduces Shn3 3'UTR luciferase signal in osteoblasts; Clone20 osteoblast Shn3 3'UTR firefly luciferase, 24 h; 360,000 tested, 0.52% active; AID 588674; inhibition, % at 12.5 µM;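 active means mean inhibition of at least 75% with every replicate also reaching 75%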
Numbers stand for hits; i = inactive; ? = inconclusive; nt = no result shown; ! = a repeat was not active.

SMILES	TRPM1 prom inh	EBV LMP1 NFkB	PAX8 reporter	EWS-Fli inh	LGR2 antag	Shn3 3UTR inh
O=C(Nc1ccccc1N1CCN(C(=O)c2ccccc2)CC1)c1ccc([N+](=O)[O-])o1	62	i	68	i	i	i
O=C(NC[C@@H]1[C@@H](c2ccccc2)[C@@H](CO)N1Cc1cccnc1)C1CCCCC1	nt	nt	nt	i	i	nt
Cn1c(=O)c2c(nc(N/N=C/c3ccncc3)n2Cc2ccccc2)n(C)c1=O	i	i	i	i	i	i
CC(C)n1ncc2c(C(=O)Nc3cccc(C#N)c3)cc(C3CC3)nc21	i	i	i	i	95	i
CO[C@@H]1CN(C)C(=O)c2cc(NC(=O)c3cc(C)on3)ccc2OC[C@H](C)N(C(=O)C2CC2)C[C@H]1C	nt	nt	nt	i	i	nt
CC(=O)c1ccc(Sc2nnnn2-c2ccccc2)c([N+](=O)[O-])c1	63	i	i	i	76	i
O=C(CNC(=S)N(Cc1ccccc1F)C1CCCCC1)NCC1CCCO1 (stereo unspecified)	i	i	65.4	i	i	i
C[C@H](CO)N1C[C@H](C)[C@@H](CN(C)Cc2ccc(-c3ccccc3)cc2)Oc2ccc(NS(=O)(=O)c3ccccc3)cc2CC1=O	nt	nt	80	i	i	nt
COc1ccc(-c2cn(CC(=O)N3CCC4(CC3)C(=O)NCN4c3ccccc3)nn2)cc1OC	nt	nt	i	i	nt	nt
COCC(=O)Nc1c(C(=O)Nc2ccc3c(c2)OCO3)oc2ccccc12	i	i	i	i	i	i
O=C(O)CCCNC(=O)C(c1ccccc1)c1ccccc1	i	i	164!	i	i	i
Cc1sc2ncnc(Sc3nnnn3-c3ccccc3)c2c1C	69	i	nt	nt	66	i
CCc1nc(N)nc(N)c1-c1ccc(NCCN)c([N+](=O)[O-])c1	i	i	i	i	i	i
COc1cc(OC)cc(-c2c(C#Cc3ccsc3)c3cc(-c4cc(OC)c(OC)c(OC)c4)ccc3n2C)c1	i	89	i	i	i	i
Cn1nnnc1Sc1ncnc2scc(-c3ccc([N+](=O)[O-])cc3)c12	98	74	108	i	91	i
O=C(CN1C(=O)NC2NC(=O)NC21)N/N=C/c1ccccc1O (stereo unspecified)	i	i	i	i	i	i
CCN(CC)c1ccc(/C=N/Nc2nc3ccccc3[nH]2)cc1	i	i	81	nt	i	i
CCCC(=O)Nc1ccc2c(c1)C(=O)N(C)C[C@@H](OC)[C@@H](C)CN(CCC(F)(F)F)[C@@H](C)CO2	nt	nt	i	i	i	nt
COc1cc(/C=N/NC(=Nc2ccc(C)cc2)c2nc3ccccc3s2)ccc1O	69	i	nt	nt	nt	i
c1ccc(CNc2nc(NCc3cccs3)nc3ccsc23)cc1	nt	nt	i	i	57	i
NC(=S)N/N=C/c1ncc(C(F)(F)F)cc1Cl	i	?	nt	nt	nt	91
CCC(C)C(Nc1ncnc2scc(-c3ccccc3)c12)C(=O)O (stereo unspecified)	i	i	i	i	i	i
Cc1cc(C)n(-c2nc(Nc3ccccc3)nc(-n3nc(C)cc3C)n2)n1	i	i	nt	i	i	i
COc1ccc(C2NC3=C(CCC3)C3(C#N)C(OC)(OC)N=C(N)C23C#N)cc1 (stereo unspecified)	80	62	nt	nt	nt	i
O=C(C[C@@H]1CC[C@H](NS(=O)(=O)c2ccc(F)cc2)[C@H](CO)O1)NCc1ccccc1F	nt	nt	nt	i	i	nt
SMILES	TRPM1 prom inh	EBV LMP1 NFkB	PAX8 reporter	EWS-Fli inh	LGR2 antag	Shn3 3UTR inh
c1ccc(CNCCCn2cnc3c(OCc4ccccc4)ncnc32)cc1	i	i	i	i	i	i
O=C(Nc1cccc(-c2nc3ccccc3s2)c1)C1=COCCO1	i	i	i	nt	i	i
O=C(C[C@@H]1C[C@H]2c3cc(NC(=O)Nc4ccc(C(F)(F)F)cc4)ccc3O[C@H]2[C@H](CO)O1)NC1CCCCC1	nt	nt	66.9	i	i	nt
COc1cc(OC)c2c(-c3cccc(-c4ccc(OC)c(F)c4)c3)cc(=O)oc2c1	i	i	89	i	i	i
C[C@@H]1CCCCO[C@H](CN(C)Cc2ccc(C(F)(F)F)cc2)[C@@H](C)CN([C@@H](C)CO)C(=O)c2cc(NC(=O)Cc3ccccc3)ccc2O1	nt	nt	85	i	i	nt
CC=Cc1ccc2n(c1=O)C[C@@H]1[C@@H](CO)[C@H](C(=O)NCCC)N(CCC(F)(F)F)[C@H]21 (mixture of isomers)	nt	nt	i	i	i	nt
CC(C)C#Cc1cnc2c(c1)C(=O)N([C@H](C)CO)C[C@H](C)[C@H](CN(C)C(=O)C1CCC1)O2	nt	nt	nt	i	i	nt
C[C@@H]1CN([C@@H](C)CO)C(=O)c2cc(NS(=O)(=O)c3ccc(F)cc3)ccc2O[C@@H](C)CCCCO[C@@H]1CN(C)C(=O)c1ccccc1	nt	nt	i	i	i	nt
O=C(C[C@@H]1C=C[C@H](NC(=O)c2ccncc2)[C@@H](CO)O1)Nc1ccc(-c2ccccc2)cc1	nt	nt	i	i	i	nt
O=[N+]([O-])c1ccc(S(=O)(=O)CC(CN2CCCCC2)N2CCCCC2)cc1 (stereo unspecified)	81	i	i	i	nt	i
O=[N+]([O-])c1cc(Cl)ccc1N1CCCC1	i	i	i	i	i	i
Cc1ccc(NC(=O)C2CCN(S(=O)(=O)c3c(C)noc3/C=C/c3ccco3)CC2)nc1	72	i	i	nt	i	i
COCCNC(=O)C[C@@H]1CC[C@@H]2[C@H](COC[C@H](O)CN2C(=O)Nc2ccccc2OC)O1	nt	nt	nt	nt	i	nt
COc1cccc(-c2ccc([C@H]3[C@@H](CO)N4C(=O)CN(C(=O)CN5CCOCC5)C[C@@H]34)cc2)c1	nt	nt	i	i	i	nt
O=C(COc1ccc(/C=C\[N+](=O)[O-])cc1)N1CCOCC1	i	i	i	i	i	i
CCCNC(=O)C[C@H]1C[C@@H]2c3cc(NC(=O)Nc4ccccc4)ccc3O[C@@H]2[C@H](CO)O1	nt	nt	i	i	i	nt
Cc1nn(-c2ccccc2Cl)c(Cl)c1/C=N/Nc1cccc(C(=O)O)c1	69	69	i	nt	80	i
O=c1oc(-c2ccccc2)cc(Cl)c1Cl	i	i	i	59.3	i	i
COC(=O)[C@@H]1[C@@H](CO)[C@@H]2Cn3c(ccc(-c4cccc(F)c4)c3=O)[C@@H]2N1CC1CCCC1	nt	nt	64	i	i	nt
CCOc1cc(/C=N\NC(=O)Cc2ccccc2)ccc1OCC(=O)Nc1ccc(C)c(C)c1	64	i	nt	nt	nt	i
CNC(=O)C[C@H]1CC[C@H]2[C@@H](COC[C@H](O)CN2C(=O)Nc2ccc3c(c2)OCO3)O1	nt	nt	nt	nt	i	nt
CC(=O)Nc1cccc(-c2csc(N)n2)c1	i	i	i	i	i	i
Cc1ccc(S(=O)(=O)N(C)C[C@@H]2OCCCC[C@@H](C)Oc3ccc(NS(C)(=O)=O)cc3C(=O)N([C@@H](C)CO)C[C@H]2C)cc1	nt	nt	i	i	i	nt
